# Test results reported in PubChem BioAssay AID504834 (National Center for Advancing Translational Sciences (NCATS), 2011).
# The whole screen tested about 320,000 compounds, of which about 22,000 (6.9%) were called active. Entries that show only a call come without a potency. Inconclusive results (about 27%) are left out. The call rests on the fitted dose curve; in most records, active means well fitted inhibition curve with a large enough effect; inconclusive means small, poorly fitted or top-dose-only effect, or another doubt; inactive means no such curve, though single readings can be large or run the other way. Many of the other results were omitted from the sample, so actives are more common in it than they were.
# Assay: Primary qHTS for delayed death inhibitors of the malarial parasite plastid, 96 hour incubation
# Settings: P. falciparum luciferase reporter growth; series mostly up to 28.7 µM
# Procedure, shortened: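 Two-generation exposure (96 h) targets delayed-death phenotype. Reporter parasites carrying integrated firefly luciferase, in red cells at 2% hematocrit and 0.05% parasitemia final, kept at 37 C, 5% CO2; luminescence loss indicates inhibition.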
# Potency means the concentration at half of the fitted maximal effect.
row,Compound,Potency
1,Cc1c(C)n(Cc2ccc(Cl)cc2)c2ccc(C(=O)NCCCN3CCOCC3)cc12,inactive
2,CC(C)(C)C(=O)Nc1ccc(-c2cn3cccnc3n2)cc1,inactive
3,COC(=O)C1=C(C)NC(=O)CC1c1ccccc1OC (stereo not given),inactive
4,Cc1ccc(NC(=O)/C(=C\c2ccccc2)NC(=O)c2ccco2)cc1,inactive
5,CCOC(=O)c1c(C)n(C)c2ccc(OC)c(NS(=O)(=O)CC)c12,inactive
6,CCN(CC)S(=O)(=O)c1ccc(N2CCN(C)CC2)c(NC(=O)Nc2ccccc2F)c1,13.1 µM (active)
7,C=CCOc1ccc(/C=C/C(=O)OCC(=O)NC2CCCCCC2)cc1,inactive
8,NNC(=O)CNC(c1ccccc1)c1cc(Cl)ccc1NC(=O)c1ccccc1 (stereo not given),inactive
9,Cc1ccccc1OCC(=O)NNC(=O)c1cc(S(=O)(=O)N(C)C)ccc1N1CCCC1,inactive
10,Cn1c(=O)cc(SCC(=O)N2CCCC2)c2cc(Cl)ccc21,inactive
11,O=C(CCNS(=O)(=O)c1ccccc1C(F)(F)F)Nc1ccncc1,inactive
12,CCC1OC(c2ccc([N+](=O)[O-])cc2)=Nc2ccccc21 (stereo not given),inactive
13,Cc1ccc(N2CC(C(=O)Nc3ccc(S(=O)(=O)N4CCCC4)cc3)CC2=O)cc1C (stereo not given),inactive
14,COC(=O)c1sc(N)c(C(=O)OC)c1COC(=O)CNS(=O)(=O)c1ccc(C)cc1,inactive
15,CC(C)(C)n1nnnc1C(c1ccc(F)cc1)N1CCN(Cc2ccc3c(c2)OCO3)CC1 (stereo not given),inactive
16,CCc1c(C)[nH]c(=S)c(C#N)c1C,3.29 µM (active)
17,COc1ccccc1C(=O)NCCC(=O)NN1C(=O)NC2(CCCCC2)C1=O,inactive
18,Fc1ccc(CNc2nc3ccccc3n3nnnc23)cc1,14.7 µM (active)
19,CCN(CC)C(=O)N1CCN(C(=O)c2ccc(C)cn2)CC1,11.7 µM (active)
20,COc1ccc(CCNC(=O)CSc2nnc(-c3cccc(F)c3)o2)cc1OC,inactive
21,COc1ccccc1NC(=O)CSc1nnc(Cn2nnc(-c3ccccc3)n2)n1-c1ccccc1,7.38 µM (active)
22,CN(C)CCNC(=O)c1[nH]nc2c1CCc1ccccc1-2,inactive

row,Compound,Potency
1,CC(C)C(c1nnnn1C1CCCCC1)N1CCN(C(=O)c2ccco2)CC1 (stereo not given),inactive
2,CCN(CC)CCNC(=O)c1ccc(NC(=O)c2cc(-c3ccncc3)nc3ccccc23)cc1,8.28 µM (active)
3,O=S(=O)(c1ccc(Cl)s1)N1CCC2(CC1)OCCO2,inactive
4,Oc1ccc(Br)cc1/C=N/Nc1ccccn1,inactive
5,CNC(=O)c1sc(Nc2ccc(OCc3ccccc3)cc2)nc1C,inactive
6,CC(CC(=O)N1CCN(c2ccccc2)CC1)c1ccccc1 (stereo not given),inactive
7,CCOC(=O)c1nnn2c1nc(N1CCN(c3ccccc3)CC1)c1ccccc12,2.62 µM (active)
8,Cc1ccc(CN(CC(=O)NC2CCCCC2)C(=O)c2csnn2)cc1,inactive
9,COc1ccc(CCNC(=O)CCNS(=O)(=O)c2cc(Br)cnc2N)cc1OC,inactive
10,COC(=O)C1=C(c2ccc3ccccc3c2)C[C@@H]2CC[C@H]1N2C(=O)NCCO,inactive
11,N#Cc1ccc(Oc2cc(C(F)(F)F)nc(-c3ccccn3)n2)cc1,inactive
12,CCOC(=O)c1c(S(=O)(=O)Nc2cccc(Cl)c2)c(C)n(C)c1C,10.4 µM (active)
13,CC(CC(=O)Nc1cc(C(F)(F)F)ccc1Cl)c1ccccc1 (stereo not given),inactive
14,COc1ccccc1CCNC(=O)CN1C(=O)NC2(CCCC2)C1=O,inactive
15,CC1CN(C(=O)CCC(=O)NC2CCN(Cc3ccccc3)CC2)c2ccccc2O1 (stereo not given),inactive
16,O=C(c1cccc(Br)c1)N1CCN(C2=NS(=O)(=O)c3ccccc32)CC1,inactive
17,Cc1cc(C)cc(NC(=O)CN2C(=O)c3ccccc3C2=O)c1,inactive
18,O=C(N/N=C/c1ccc(O)c2ccccc12)c1cccnc1,inactive
19,CN1CCN(CCNC(=O)Nc2ccccc2[N+](=O)[O-])CC1,8.28 µM (active)
20,COc1ccc(C(CNC(=O)COc2ccc([N+](=O)[O-])cc2)N2CCCCC2)cc1 (stereo not given),inactive
21,O=C(c1cccc(C(=O)N2CCN(c3ccc(F)cc3)CC2)c1)N1CCN(c2ccc(F)cc2)CC1,9.28 µM (active)
22,C/C(=N\Nc1nc(Nc2ccccc2)nc(N2CCOCC2)n1)c1cccs1,inactive

row,Compound,Potency
1,CCCCn1c(SCC(=O)N2CCCC2=O)nc2cc(S(N)(=O)=O)ccc21,inactive
2,NC(=O)c1ccc(Nc2ccc3c(c2)CCC3)c([N+](=O)[O-])c1,inactive
3,CCCCC(=O)Nc1ccc(C(=O)Nc2cc(C(F)(F)F)ccc2Cl)cc1,inactive
4,COc1cccc(OCc2cc(/C=N/NC(=O)c3nc(Cl)c(Cl)c(N)c3Cl)ccc2OC)c1,13.1 µM (active)
5,CCOC(=O)c1c(C)[nH]c(C(=O)NCCN2CCOCC2)c1C,inactive
6,NC(=O)N/N=C\c1cccs1,inactive
7,CCN(CC(=O)Nc1ccc2c(c1)OCO2)S(=O)(=O)c1ccccc1,inactive
8,Cc1oc2cc(Br)c(O)c(Br)c2c1C(=O)c1ccccc1,inactive
9,CCCCn1c(SCC(=O)N2CCC(C(=O)OCC)CC2)nc2cc(S(N)(=O)=O)ccc21,13.1 µM (active)
10,CCC(C)(C)NC(=O)C(c1ccc(O)cc1)N(Cc1ccco1)C(=O)CCC(=O)Nc1ccccn1 (stereo not given),inactive
11,Cc1ccc(C)c(-n2c(SCC(=O)O)nc3sc4c(c3c2=O)CCCC4)c1,inactive
12,Cc1c(C(=O)N2CCOCC2)[nH]c2ccc(OCc3ccccc3)cc12,inactive
13,Cc1nnc(SCC(=O)N/N=C/c2cn(-c3ccccc3)nc2-c2ccc(F)cc2)n1-c1ccccc1,inactive
14,CC(C)c1nc2sc3c(c2c(=O)n1N)CC(C)(C)OC3,4.65 µM (active)
15,Cc1ccc2[nH]c3c(=O)n(CC(=O)NCCc4ccc(Cl)cc4)ncc3c2c1,13.1 µM (active)
16,Cc1cccc(OCC(=O)NCCNC(=O)c2cccnc2)c1,inactive
17,CC1CC(C)CN(CCCNC(=O)Cn2ncc3c([nH]c4ccccc43)c2=O)C1 (stereo not given),inactive
18,CCOc1ccc(NC(=O)c2ccc(NC(=O)C3CCCO3)cc2)cc1 (stereo not given),inactive
19,COc1ccc(OC)c(S(=O)(=O)N(C)CC(=O)N2CCN(c3ccccc3)CC2)c1,inactive
20,CCN1C(=NCC(C)C)N[C@@H](CCc2ccccc2)[C@H](C(=O)NCC(C)C)[C@H]1C,inactive
21,COc1ccc(N(CC(=O)N2CCCCCC2)S(=O)(=O)c2ccccc2)cc1,inactive
